Reference: PubChem BioAssay (EPA / NIEHS)
Records with an inconclusive call do not appear. Activity calls are given as the source filed them. How the source made its calls: active means hit-call score of the fitted dose curve at least 0.9, where 1 is the maximum; inconclusive means response in the unintended direction; inactive means score below 0.9.

Experiment: ATG_M_32_TRANS: Attagene TRANS-FACTORIAL HepG2 Assay for M32 Transcription Factor (Internal Marker) (AID 2282984);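 further: transcript level of a background control reporter unit measured by RT-PCR and capillary electrophoresis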
Conditions: HepG2 Attagene TRANS M32 internal marker reporter
In short: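 Internal background reporter in transfected HepG2: after 24 h chemical exposure, RNA reverse-transcribed, reporter cDNA amplified, fluorescently labelled and HpaI-cut, then sized by capillary electrophoresis. Gain of signal fitted against DMSO control.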
For `Nc1ccc(-c2ccc(N)c(N)c2)cc1N`, the outcome was “inactive”. For `CCOP(O)OCC`, the outcome was “inactive”. For `C#CC1(O)CCCCC1`, the outcome was “inactive”. With `O=c1[nH]c(Cl)c(Cl)cc1Cl` the outcome was “inactive”. With `CCC(C)c1cc(C(C)(C)C)cc(-n2nc3ccccc3n2)c1O` (configuration not stated) the outcome was “inactive”. With `Nc1c(Cl)c(Cl)c(Cl)c(Cl)c1Cl` the outcome was “inactive”. In the case of `COC(=O)c1ccccc1S(=O)(=O)NC(=O)Nc1nc(C)cc(C)n1`, the outcome is reported as “inactive”. With `Nc1ccccc1C(=O)OCCc1ccccc1` the outcome was “inactive”. In the case of `N#Cc1cccc(C#N)c1`, the outcome is reported as “inactive”. For `O=C(O)CCCc1ccc(N(CCCl)CCCl)cc1`, the outcome was “inactive”. In the case of `Nc1cc(Cl)cc(Cl)c1`, the outcome is reported as “inactive”. In the case of `COC(C)(C)CCC[C@H](C)C/C=C/C(C)=C/C(=O)OC(C)C`, the outcome is reported as “inactive”. For `[CH3][Sn]([CH3])([Cl])[Cl]`, the outcome was “inactive”. In the case of `BrCBr`, the outcome is reported as “inactive”. With `CCc1cccc(C)c1N(C(=O)CCl)[C@@H](C)COC` the outcome was “inactive”. With `O=P1(NCCCl)OCCCN1CCCl` (configuration not stated) the outcome was “inactive”. With `CC(Cc1ccc(C(C)(C)C)cc1)CN1C[C@@H](C)O[C@@H](C)C1` (some centres not stated) the outcome was “inactive”. With `C[N+](C)(C)CC(=O)O` the outcome was “inactive”. For `O=S(=O)(c1ccccc1)c1ccccc1`, the outcome was “inactive”. For `Clc1ccc(-c2ccccc2)cc1`, the outcome was “inactive”. With `CN(C)C(=O)C(c1ccccc1)c1ccccc1` the outcome was “inactive”. For `C=CCc1ccc(OC(=O)Cc2ccccc2)c(OC)c1`, the outcome was “inactive”. In the case of `O=P(O)(Oc1ccccc1)Oc1ccccc1`, the outcome is reported as “inactive”. For `CC1CCCC1.[C-]#[O+].[C-]#[O+].[C-]#[O+].[Mn]`, the outcome was “inactive”. For `O=C(O)COc1ccccc1`, the outcome was “inactive”. For `CCC(=O)c1ccc(Cl)cc1`, the outcome was “inactive”. In the case of `Cc1ccc(N(SC(F)(Cl)Cl)S(=O)(=O)N(C)C)cc1`, the outcome is reported as “inactive”.
